PubChem BioAssay
The source made the active and inactive calls.

How the values were obtained:
[1] = binders of probe aFSTL3 on microarray, primary screen, stem cell growth factor project, biochemical, small-molecule microarray, fluorescence 635/667 (AID 1064); conditions: higher = more signal;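 note: measures binding of the biotinylated anti-FSTL3 antibody to printed compounds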
[2] = binders from COS7 lysate, DM2A8 probe, primary screen, torsin A project, cell lysate, small-molecule microarray, fluorescence 635/667 (AID 1065); conditions: higher = more signal, COS7 lysate expressing mutant human TOR1A
[3] = binders of probe aFGF2 on microarray, primary screen, stem cell growth factor project, biochemical, small-molecule microarray, fluorescence 635/667 (AID 1067); conditions: higher = more signal;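 note: measures binding of biotinylated aFGF2 protein to printed compounds on slides; z-score merges feature fluorescence and signal-to-noise across triplicate slides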
[4] = binders of probe aFGF10 on microarray, primary screen, stem cell growth factor project, biochemical, small-molecule microarray, fluorescence 635/667 (AID 1071); conditions: higher = more signal;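 note: score merges 667 nm spot intensity and signal to noise from triplicate slides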
[5] = biological target: Neurogenic locus notch homolog protein 2 (Homo sapiens) (UniProt Q04721); test: Notch2 binders on small-molecule microarrays, primary screen, biochemical, small-molecule microarray, 635 nm fluorescence, stem cell growth factors (AID 1073); conditions: Notch2 binding, higher = more signal
[6] = biological target: Pro-neuregulin-1, membrane-bound isoform (Homo sapiens) (UniProt Q02297); test: NRG1 binders on small-molecule microarrays, primary screen, psychiatric disease protein project, biochemical, small-molecule microarray, fluorescence 635/667 (AID 1075); conditions: NRG1 binding, 635 nm fluorescence, higher = more signal;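 note: score combines 667 nm spot fluorescence with signal to noise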
Pro-neuregulin-1, membrane-bound isoform (Homo sapiens), sequence (Q02297 whole entry, looked up, the tested form may be a part, canonical isoform): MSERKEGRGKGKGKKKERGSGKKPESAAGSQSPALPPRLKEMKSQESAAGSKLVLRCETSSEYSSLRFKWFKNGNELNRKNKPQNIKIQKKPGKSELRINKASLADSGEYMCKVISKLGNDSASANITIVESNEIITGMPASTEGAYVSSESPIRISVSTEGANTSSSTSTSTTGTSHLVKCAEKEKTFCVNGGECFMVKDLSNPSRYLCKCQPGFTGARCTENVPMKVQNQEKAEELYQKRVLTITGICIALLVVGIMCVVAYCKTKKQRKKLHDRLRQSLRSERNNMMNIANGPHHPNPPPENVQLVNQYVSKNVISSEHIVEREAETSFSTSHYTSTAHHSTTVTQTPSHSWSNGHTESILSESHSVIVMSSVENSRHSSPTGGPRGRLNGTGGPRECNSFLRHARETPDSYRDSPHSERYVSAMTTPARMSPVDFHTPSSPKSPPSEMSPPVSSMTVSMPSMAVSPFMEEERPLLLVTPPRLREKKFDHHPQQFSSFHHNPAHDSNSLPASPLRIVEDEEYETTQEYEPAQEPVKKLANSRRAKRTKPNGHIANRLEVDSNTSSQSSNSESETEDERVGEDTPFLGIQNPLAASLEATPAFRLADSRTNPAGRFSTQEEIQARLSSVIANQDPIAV

[7] = system: Neuregulin-1 EGF-like domain; test: binders of neuregulin-1 EGF-like domain, primary screen, biochemical, small-molecule microarray, 635 nm fluorescence (AID 1081); conditions: small-molecule microarray binding, higher = more signal;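 note: binding of the protein to compounds printed on small-molecule microarray slides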
[8] = FRG1 promoter luciferase signal modulators, primary screen, FRG1 inhibition for FSHD, cell-based, C2C12 myotubes, firefly/Renilla luciferase, luminescence (AID 1084); conditions: higher = more signal, called active from +8 up or from −8 down
[9] = binders of probe aFST on microarray, primary screen, stem cell growth factor project, biochemical, small-molecule microarray, fluorescence 635/667 (AID 1086); conditions: higher = more signal;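 note: score merges 667 nm fluorescence with signal-to-noise of each printed compound spot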
[10] = binders of probe aHhip on microarray, primary screen, stem cell growth factor project, biochemical, small-molecule microarray, fluorescence 635/667 (AID 1087); conditions: higher = more signal;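 note: score merges spot fluorescence at 667nm with spot signal to noise ratio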
[11] = system: PRMT1 (protein arginine N-methyltransferase 1); test: PRMT1 binders on small-molecule microarrays, primary screen, biochemical, small-molecule microarray, 635 nm fluorescence (AID 1088); conditions: small-molecule microarray binding, higher = more signal;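 note: binding of Prmt1 protein to compounds spotted on small-molecule microarray slides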
[12] = yeast growth modulation, basal conditions, primary screen, YJM789 clinical isolate, OD600, 24 h (AID 1089);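 note: growth of clinical yeast isolate S. cerevisiae YJM 789 seeded 1000 cells per well; test concentration not given here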; conditions: S. cerevisiae YJM789 growth, higher = more signal, called active from +8 up or from −8 down
[13] = fission yeast growth modulation, primary screen, strain 972, OD600, 24 h, no modulator (AID 1090);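 note: basal condition with compound alone and no growth modifier present; test concentration not given here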; conditions: S. pombe 972 growth, higher = more signal, called active from +8 up or from −8 down
[14] = S. cerevisiae growth modulation with rapamycin, primary screen, strain BY4716, OD600, 96 h (AID 1091); conditions: higher = more signal, called active from +8 up or from −8 down; note: test concentration not given here
[15] = biological target: Torsin-1A-interacting protein 2 (Homo sapiens) (UniProt Q8NFQ8); test: LULL1 binders on small-molecule microarray, primary screen, cell lysate, human LULL1 lysate, 635/667 nm fluorescence (AID 1092); conditions: hLULL1 lysate binding, 635 nm fluorescence, higher = more signal;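 note: probe is lysate of COS7 cells overexpressing human LULL1; score merges per-feature 667 nm fluorescence with signal-to-noise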
Torsin-1A-interacting protein 2 (Homo sapiens), sequence (Q8NFQ8 whole entry, looked up): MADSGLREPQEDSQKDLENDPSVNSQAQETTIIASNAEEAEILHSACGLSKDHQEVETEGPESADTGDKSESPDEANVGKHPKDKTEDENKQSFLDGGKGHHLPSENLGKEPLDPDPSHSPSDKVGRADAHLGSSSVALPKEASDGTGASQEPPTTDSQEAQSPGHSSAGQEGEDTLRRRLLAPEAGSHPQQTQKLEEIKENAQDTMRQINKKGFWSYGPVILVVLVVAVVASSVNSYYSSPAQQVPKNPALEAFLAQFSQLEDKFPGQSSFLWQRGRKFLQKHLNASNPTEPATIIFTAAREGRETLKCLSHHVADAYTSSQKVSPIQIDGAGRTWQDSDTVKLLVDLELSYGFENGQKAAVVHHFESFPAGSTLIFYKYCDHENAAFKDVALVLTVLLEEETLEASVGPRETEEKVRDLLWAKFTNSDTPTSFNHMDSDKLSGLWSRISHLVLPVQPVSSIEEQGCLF

[16] = E. coli growth modulation, two-sided OD650, primary screen, E. coli filamentation project, strain DRC41, 24 h (AID 1093); conditions: OD650, 24 h, higher = more signal, called active from +8 up or from −8 down;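 note: MC1000 strain lacking acrAB efflux and sulA so SOS filamentation is blocked; test concentration not given here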
[17] = small-molecule microarray binders of probe aLefty2, primary screen, biochemical, biotinylated probe, 635/667 nm fluorescence (AID 1094); conditions: higher = more signal;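 note: score merges spot fluorescence near 667 nm with spot signal-to-noise ratio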
[18] = system: Noggin (protein binding on small-molecule microarray); test: Noggin binders on small-molecule microarray, primary screen, biochemical, 635/667 nm fluorescence (AID 1095); conditions: 635 nm fluorescence, higher = more signal;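 note: score merges 667 nm feature fluorescence with signal to noise over triplicate slides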
[19] = biological target: Neurogenic locus notch homolog protein 3 (Homo sapiens) (UniProt Q9UM47); test: NOTCH3 binders on small-molecule microarray, primary screen, biochemical, 635/667 nm fluorescence (AID 1096); conditions: NOTCH3 binding, 635 nm fluorescence, higher = more signal
Neurogenic locus notch homolog protein 3 (Homo sapiens), sequence (Q9UM47 whole entry, looked up): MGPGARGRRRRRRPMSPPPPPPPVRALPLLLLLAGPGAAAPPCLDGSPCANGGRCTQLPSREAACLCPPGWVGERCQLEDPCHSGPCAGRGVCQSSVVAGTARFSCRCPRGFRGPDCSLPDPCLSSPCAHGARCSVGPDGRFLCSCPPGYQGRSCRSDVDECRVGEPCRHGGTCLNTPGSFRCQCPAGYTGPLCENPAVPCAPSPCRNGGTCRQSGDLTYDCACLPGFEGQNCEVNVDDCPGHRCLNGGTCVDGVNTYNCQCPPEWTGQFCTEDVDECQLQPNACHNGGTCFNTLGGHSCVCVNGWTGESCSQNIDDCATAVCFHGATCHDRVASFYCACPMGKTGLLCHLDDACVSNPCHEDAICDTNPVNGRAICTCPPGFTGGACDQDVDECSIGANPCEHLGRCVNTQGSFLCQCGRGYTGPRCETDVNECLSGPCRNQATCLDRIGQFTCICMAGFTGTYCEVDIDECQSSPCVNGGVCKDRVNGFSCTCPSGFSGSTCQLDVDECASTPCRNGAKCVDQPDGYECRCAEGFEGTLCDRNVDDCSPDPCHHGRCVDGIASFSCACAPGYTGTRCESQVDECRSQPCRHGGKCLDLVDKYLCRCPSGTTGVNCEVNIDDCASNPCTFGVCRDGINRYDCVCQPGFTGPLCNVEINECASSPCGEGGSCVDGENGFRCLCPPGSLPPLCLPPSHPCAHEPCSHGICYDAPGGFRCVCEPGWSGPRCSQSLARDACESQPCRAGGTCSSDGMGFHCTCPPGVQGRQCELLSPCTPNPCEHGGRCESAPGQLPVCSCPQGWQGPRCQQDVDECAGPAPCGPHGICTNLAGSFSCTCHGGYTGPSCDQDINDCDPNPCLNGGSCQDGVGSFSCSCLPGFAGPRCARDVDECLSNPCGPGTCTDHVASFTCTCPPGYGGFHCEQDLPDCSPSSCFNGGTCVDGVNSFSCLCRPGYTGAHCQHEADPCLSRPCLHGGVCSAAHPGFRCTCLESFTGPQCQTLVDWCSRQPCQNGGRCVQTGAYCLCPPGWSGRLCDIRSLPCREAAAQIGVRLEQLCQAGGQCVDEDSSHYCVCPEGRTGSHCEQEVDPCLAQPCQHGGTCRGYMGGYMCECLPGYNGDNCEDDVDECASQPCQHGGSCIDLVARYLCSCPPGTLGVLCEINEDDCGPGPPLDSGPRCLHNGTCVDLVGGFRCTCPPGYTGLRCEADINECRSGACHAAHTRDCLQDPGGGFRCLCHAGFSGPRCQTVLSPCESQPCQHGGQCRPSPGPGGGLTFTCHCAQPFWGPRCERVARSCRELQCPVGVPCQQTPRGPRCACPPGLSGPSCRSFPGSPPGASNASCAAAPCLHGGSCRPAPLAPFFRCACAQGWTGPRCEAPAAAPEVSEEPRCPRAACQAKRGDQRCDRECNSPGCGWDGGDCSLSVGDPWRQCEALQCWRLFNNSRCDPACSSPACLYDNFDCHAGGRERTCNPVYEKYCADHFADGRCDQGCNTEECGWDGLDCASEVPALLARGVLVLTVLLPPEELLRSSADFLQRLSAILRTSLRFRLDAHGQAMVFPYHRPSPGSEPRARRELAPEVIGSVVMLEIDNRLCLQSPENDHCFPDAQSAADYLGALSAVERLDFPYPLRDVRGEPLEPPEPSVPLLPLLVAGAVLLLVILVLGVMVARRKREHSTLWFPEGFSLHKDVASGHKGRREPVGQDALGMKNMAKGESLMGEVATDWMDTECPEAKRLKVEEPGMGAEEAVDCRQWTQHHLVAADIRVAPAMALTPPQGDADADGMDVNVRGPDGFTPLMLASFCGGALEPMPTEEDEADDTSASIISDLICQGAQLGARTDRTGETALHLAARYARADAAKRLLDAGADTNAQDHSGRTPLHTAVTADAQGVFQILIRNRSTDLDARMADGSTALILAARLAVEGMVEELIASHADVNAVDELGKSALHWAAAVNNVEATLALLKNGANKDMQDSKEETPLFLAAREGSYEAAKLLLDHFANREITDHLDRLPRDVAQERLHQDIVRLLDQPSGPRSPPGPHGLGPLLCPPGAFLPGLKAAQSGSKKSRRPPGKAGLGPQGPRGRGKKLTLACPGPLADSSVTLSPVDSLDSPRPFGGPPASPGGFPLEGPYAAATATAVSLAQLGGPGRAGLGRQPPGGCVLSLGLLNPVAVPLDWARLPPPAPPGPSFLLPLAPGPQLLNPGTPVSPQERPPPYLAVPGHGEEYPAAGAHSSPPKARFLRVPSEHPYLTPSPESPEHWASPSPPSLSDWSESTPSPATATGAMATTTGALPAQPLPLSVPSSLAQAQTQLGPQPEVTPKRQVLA

[20] = small-molecule microarray binders of probe aEGFR, primary screen, biochemical, biotinylated probe, 635/667 nm fluorescence (AID 1097); conditions: higher = more signal;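 note: probe is a biotinylated anti-EGFR antibody binding compounds printed on slides; score combines fluorescence near 667 nm and signal to noise of each spot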

Compound | composite z-score [1] | composite z-score [2] | composite z-score [3] | composite z-score [4] | composite z-score [5] | composite z-score [6] | composite z-score [7] | z-score [8] | composite z-score [9] | composite z-score [10] | composite z-score [11] | z-score [12] | z-score [13] | z-score [14] | composite z-score [15] | z-score [16] | composite z-score [17] | composite z-score [18] | composite z-score [19] | composite z-score [20]
CO[C@H]1COC(=O)CCC[C@H](C)[C@H](OC)COC(=O)CC=C[C@@H]1C | -0.535 | 1.95 | -0.142 | -0.692 | -0.497 | -0.441 | -0.291 | -0.948 (inactive) | -0.168 | 0.0922 | 1.12 | -1.3 (inactive) | -0.654 (inactive) | -1.59 (inactive) | -1.88 | -0.0243 (inactive) | -0.0113 | 1.13 | -0.398 | 0.0278
COc1ccc(COC(=O)NN=C2C[C@@H](O)[C@@H](O)[C@@H]3[C@@H]4C(=O)N(C[C@@H]5CCCO5)C(=O)[C@@H]4CC[C@H]23)cc1 | 0.467 | 0.326 | -0.076 | -0.302 | -0.467 | -0.234 | -0.563 | -0.249 (inactive) | 0.162 | 0.0106 | -0.478 | -0.0944 (inactive) | 0.247 (inactive) | -0.0457 (inactive) | 0.43 | -0.5 (inactive) | 0.258 | -0.809 | -0.398 | -0.211
CO[C@H]1COC(=O)CCC[C@H](C)[C@@H](OC)COC(=O)CC=C[C@@H]1C | -0.673 | 0.929 | -0.122 | 0.227 | 0.0458 | -0.21 | -0.179 | -0.0314 (inactive) | -0.106 | -0.0237 | 0.411 | 0.0303 (inactive) | 0.197 (inactive) | -1.08 (inactive) | -0.355 | 0.556 (inactive) | -0.0448 | 0.409 | 0.0682 | -0.0405
CO[C@@H]1COC(=O)[C@H](CCSC)NC(=O)CC=C[C@@H](C)COC(=O)[C@@H]2CCCN2C(=O)CC=C[C@H]1C | -0.313 | 2.62 | -0.0659 | 0.571 | 0.84 | -0.483 | 0.926 | -0.813 (inactive) | 0.16 | -0.0618 | 0.888 | -0.0153 (inactive) | -1.33 (inactive) | -0.495 (inactive) | -0.389 | -0.135 (inactive) | -0.261 | 0.862 | 0.468 | -0.0675
Cc1cc2c(nc1C)CCCCN2CC(O)CN1CCCc2nc(-c3ccc(Br)cc3)ccc21 (stereo not given) | -0.193 | 0.514 | -0.019 | 0.673 | 0.513 | 0.548 | 1.02 | 2.29 (inactive) | 0.5 | -0.146 | 0.829 | -0.178 (inactive) | -0.616 (inactive) | -0.051 (inactive) | -0.0639 | 0.353 (inactive) | -0.0083 | 0.558 | 1.11 | 0.0122
C=CC[C@@H]1C=C[C@H](Oc2ccc(C)cc2)[C@@H](COC(=O)NCc2cccc3ccccc23)O1 | -0.406 | 0.012 | -0.144 | 0.655 | -0.141 | 0.528 | 0.724 | -0.446 (inactive) | -0.174 | -0.251 | 0.261 | 0.697 (inactive) | -0.341 (inactive) | 0.774 (inactive) | 0.557 | -0.61 (inactive) | -0.116 | 0.725 | -0.0971 | -0.136
CC(=O)OC[C@H]1O[C@H](C#CCCc2ccccc2)C=C[C@@H]1OC(C)=O | -0.692 | 0.271 | -0.0732 | 0.335 | 0.445 | 1.22 | 0.543 | 0.0903 (inactive) | 0.302 | 0.0053 | 0.374 | 0.664 (inactive) | -2.4 (inactive) | -0.116 (inactive) | 1.38 | 0.396 (inactive) | 0.0092 | 0.57 | 0.341 | -0.021
COC(=O)[C@H](C)NC(=O)CCC1CC(OC(=O)NCc2cccc3ccccc23)CC2(CCCC(COC(=O)NCCC(C)C)O2)O1 (stereo not given in full) | -0.478 | 0.151 | -0.167 | 0.0257 | 0.0502 | 0.543 | 1.02 | 1.5 (inactive) | 0.0638 | -0.264 | 0.651 | -0.518 (inactive) | -1.07 (inactive) | -0.642 (inactive) | 1.84 | 0.384 (inactive) | -0.205 | 0.352 | 0.504 | -0.112
COC(=O)[C@H](C)NC(=O)CCC1CC(OC(=O)NCc2ccc3c(c2)OCO3)CC2(CCCC(COC(=O)NCCc3ccc(Cl)cc3)O2)O1 (stereo not given in full) | -0.592 | -0.406 | -0.0812 | 0.218 | 0.576 | 0.212 | 0.562 | 0.628 (inactive) | 0.17 | -0.126 | 0.898 | 0.341 (inactive) | 0.744 (inactive) | -0.529 (inactive) | 0.945 | 0.181 (inactive) | -0.14 | 0.621 | 0.67 | -0.0675
COC(=O)[C@H](C)NC(=O)CCC1CC(OC(=O)NCc2ccc3c(c2)OCO3)CC2(CCCC(COC(=O)NCc3ccccc3)O2)O1 (stereo not given in full) | -0.344 | 0.0374 | 0.0025 | 0.721 | 0.748 | 0.52 | 0.877 | -0.156 (inactive) | 0.0613 | -0.212 | 1.23 | 0.24 (inactive) | 0.532 (inactive) | 0.274 (inactive) | 1.64 | 0.326 (inactive) | -0.157 | 0.888 | 1.09 | -0.0234
